The subject of experiment [1] is XIP peptide (Xip251-270) binding. Briefly: small-molecule binders of XIP peptide, primary screen, biochemical, small-molecule microarray, fluorescence 635/667 nm, 0.1 µg/mL protein (AID 1182). To be noted: fluorescent protein binding, 635 nm, higher = more signal, called active from +8 up or from −8 down.
Another experiment relates to XIP peptide (Xip251-270). As to the kind of experiment: small-molecule binders of XIP peptide, primary screen, biochemical, small-molecule microarray, fluorescence 635/667 nm, 0.5 µg/mL protein (AID 1183). To be noted: small-molecule microarray binding, fluorescence 635 nm; higher = more signal.
Experiment [2] is described as follows: Plasmodium falciparum growth inhibition, primary screen, strain 3D7, DAPI fluorescence, 100 nL (AID 1184).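 Note: parasites grown inside human red blood cells in medium with human serum.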 Particulars: P. falciparum 3D7 growth, 3 d, higher = more signal.
In experiment [3] the target is Homeobox protein Hox-A13 (Mus musculus) (UniProt Q62424). As to the kind of experiment: inhibitors of HoxA13-DNA binding, primary screen, biochemical, fluorescence polarization, labeled oligonucleotide (AID 1185). To be noted: 15 min, higher = more signal, called active from +8 up or from −8 down. On the technique in general: In fluorescence polarisation assays a small probe gives low polarisation when free and higher when bound to something large.
Sequence of Homeobox protein Hox-A13 (Mus musculus) (Q62424 whole entry, looked up): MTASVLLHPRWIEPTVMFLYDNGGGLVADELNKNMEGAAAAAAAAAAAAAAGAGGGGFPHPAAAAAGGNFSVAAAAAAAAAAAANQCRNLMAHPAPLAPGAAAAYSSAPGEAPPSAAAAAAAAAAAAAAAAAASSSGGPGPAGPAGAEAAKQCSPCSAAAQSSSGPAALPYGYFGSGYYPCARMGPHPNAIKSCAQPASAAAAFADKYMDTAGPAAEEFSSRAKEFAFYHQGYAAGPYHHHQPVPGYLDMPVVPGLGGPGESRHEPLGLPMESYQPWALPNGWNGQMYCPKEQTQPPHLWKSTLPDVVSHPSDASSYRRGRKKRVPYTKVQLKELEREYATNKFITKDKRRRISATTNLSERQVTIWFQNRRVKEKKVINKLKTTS

Experiment [4] is described as follows: inhibitors of hydroxyurea-induced Chk1 phosphorylation, primary screen, imaging, HeLa, phospho-Chk1 antibody, percent positive cells (AID 1186). To be noted: hydroxyurea-induced phospho-Chk1 immunofluorescence imaging, higher = more signal.
Experiment [5] can be described thus: inhibitors of hydroxyurea-induced Chk1 phosphorylation, primary screen, imaging, HeLa, phospho-Chk1 nuclear intensity (AID 1187). To be noted: hydroxyurea-induced phospho-Chk1 immunofluorescence imaging, higher = more signal.

Calls of active or inactive are those of the source. Unless noted, the rule behind the calls is not given here.

On to `COc1cc(CO)cc(I)c1O[C@H]1C=C(C(=O)NCCO)C[C@@H](NCc2ccccc2F)[C@@H]1O`, for which the composite z-score in experiment [1] is -0.346 (inactive); in the experiment on XIP peptide (Xip251-270), 0.481. Moreover, the z-score in experiment [2] is -2.98; in experiment [3], -7.62 (inactive); in experiment [4] it was -0.24 (inactive); in experiment [5] it was 0.959 (inactive).

As to `C=CCC(OC(C)=O)[C@@H]1[C@@H](N(Cc2cc3ccccc3o2)C(=O)c2ccc(C)cc2)c2cc(OCCCO)ccc2N1C(=O)Cc1ccc2ccccc2c1` (stereo partly specified), the composite z-score in experiment [1] is -0.303 (inactive); with XIP peptide (Xip251-270), -0.419. Moreover, the z-score in experiment [2] was -0.429; in experiment [3] it was -1.45 (inactive); in experiment [4] it was 0.0151 (inactive); in experiment [5], 0.0749 (inactive).

Take `CCOC(=O)C1=CC[C@@H](c2cc(Cl)ccc2Cl)N(S(=O)(=O)c2ccc(C)cc2)[C@H]1c1ccc(OC)cc1`: the composite z-score was -0.244 (inactive) in experiment [1] and -0.837 in the experiment on XIP peptide (Xip251-270). Also, the z-score in experiment [2] is -1.41; in experiment [3], -1.08 (inactive); in experiment [4], -0.256 (inactive); in experiment [5], -0.611 (inactive).

Take `COc1c(C)cc(-c2cc3c(c(-c4ccccc4)n2)[Si](C(C)C)(C(C)C)OC3)cc1C`: the composite z-score in experiment [1] was 0.518 (inactive); in the experiment with XIP peptide (Xip251-270), -0.479. Besides, the z-score in experiment [2] was -1.03; in experiment [3], -0.238 (inactive); in experiment [4], -0.645 (inactive); in experiment [5], -0.268 (inactive).

In the case of `O=C1O[C@@H](c2ccccc2)[C@@H](c2ccccc2)N2[C@@H](c3ccccc3OCCO)[C@]3(C(=O)Nc4ccc(C#CC5=CCCCC5)cc43)[C@@H](C(=O)NC[C@H](O)c3ccccc3)[C@H]12`, the results for the composite z-score (in experiment [1]; in the experiment on XIP peptide (Xip251-270)) were 0.409 (inactive) and 0.0598, respectively. Besides, the z-score in experiment [2] was -1.7; in experiment [3], 1.62 (inactive); in experiment [4] it was -0.336 (inactive); in experiment [5] it was -0.415 (inactive).

As to `O=C1O[C@@H](c2ccccc2)[C@@H](c2ccccc2)N2[C@@H](c3ccc(O)cc3)[C@]3(C(=O)Nc4ccccc43)[C@@H](C(=O)Nc3nc4ccccc4s3)[C@H]12`, the composite z-score in experiment [1] was 1.03 (inactive); in the experiment with XIP peptide (Xip251-270) it was 0.638. The z-score in experiment [2] was -0.247; in experiment [3], 2.05 (inactive); in experiment [4], -0.193 (inactive); in experiment [5] it was -0.259 (inactive).

On to `NCCCCCCNC(=O)[C@@H]1C[C@@H]2C(=O)N3CCC[C@H]3C(=O)N2[C@@H]1c1ccc(O)cc1`, for which the composite z-score was -0.386 (inactive) in experiment [1] and 0.664 in the experiment on XIP peptide (Xip251-270). The z-score in experiment [2] was 1.42; in experiment [3], -2.07 (inactive); in experiment [4] it was 0.683 (inactive); in experiment [5], 0.289 (inactive).

As to `NC(N)=NCc1cn(CCc2c[nH]c3ccccc23)nn1`, the composite z-score in experiment [1] is 1.35 (inactive); in the experiment on XIP peptide (Xip251-270), 0.937. In addition, the z-score in experiment [2] is 0.743; in experiment [3], -2.09 (inactive); in experiment [4], 0.568 (inactive); in experiment [5], -0.248 (inactive).

On to `COC(=O)[C@@]1(Cc2ccc(F)cc2)[C@H]2c3cc(C(=O)N4CCCC4)n(CCF)c3C[C@H]2CN1C(=O)c1ccccc1`, for which the composite z-score is 2.43 (inactive) in experiment [1] and -0.352 with XIP peptide (Xip251-270). The z-score in experiment [2] was -0.815; in experiment [3] it was -4.62 (inactive); in experiment [4], -0.323 (inactive); in experiment [5], -0.593 (inactive).

On to `CC=CC(O)C1C=CC2C(=O)N(c3ccccc3)C(=O)C2N1Nc1ccccc1` (stereo unspecified), for which the values for the composite z-score (in experiment [1]; in the experiment with XIP peptide (Xip251-270)) were 0.228 (inactive) and 0.813, respectively. In addition, the z-score was -0.0445 in experiment [2], -4.14 (inactive) in experiment [3], 0.0716 (inactive) in experiment [4] and -0.167 (inactive) in experiment [5].

As for `COc1ccc(C(O)C2C=CC3C(=O)N(c4ccccc4)C(=O)C3N2Nc2ccccc2)cc1OCc1ccccc1` (stereo unspecified), the composite z-score in experiment [1] was 0.0123 (inactive); with XIP peptide (Xip251-270), 0.713. Further, the z-score in experiment [2] was -0.0742; in experiment [3], -1.8 (inactive); in experiment [4], 0.302 (inactive); in experiment [5] it was -0.156 (inactive).

With `CN(C)C(=O)[C@]1(CCC(=O)OC(C)(C)C)N=C(c2ccc(OCCCO)cc2)O[C@@H]1c1ccccc1`, the results for the composite z-score (in experiment [1]; in the experiment with XIP peptide (Xip251-270)) were 0.454 (inactive) and 0.116, respectively. The z-score is 0.201 in experiment [2], -5.58 (inactive) in experiment [3], -0.0091 (inactive) in experiment [4] and 0.277 (inactive) in experiment [5].

For `C=C[C@@H](C)[C@H](OC(=O)Nc1ccc(SC)cc1)c1ccc(OCCO)cc1`, the composite z-score in experiment [1] is 0.263 (inactive); with XIP peptide (Xip251-270) it was -0.0795. The z-score was -0.005 in experiment [2], -4.89 (inactive) in experiment [3], -0.405 (inactive) in experiment [4] and 0.433 (inactive) in experiment [5].

Consider `C[C@@H]1ON(c2ccc(C(=O)OC(C)(C)C)cc2)[C@H](c2ccc(Br)cc2)[C@H]1C(=O)N1C(=O)OC[C@H]1Cc1ccccc1`, for which the figures for the composite z-score (in experiment [1]; in the experiment with XIP peptide (Xip251-270)) were 0.36 (inactive) and 0.321, respectively. For the same molecule, the z-score is -0.238 in experiment [2], -0.654 (inactive) in experiment [3], -0.55 (inactive) in experiment [4] and -0.237 (inactive) in experiment [5].

Turning to `C=C[C@@H](COC(C)=O)NS(=O)(=O)c1ccc(Br)cc1`, the composite z-score is 0.0525 (inactive) in experiment [1] and 0.113 in the experiment on XIP peptide (Xip251-270). Besides, the z-score in experiment [2] was 0.4; in experiment [3] it was 0.34 (inactive); in experiment [4] it was -0.249 (inactive); in experiment [5] it was -0.227 (inactive).

For the molecule `C[C@H]1C2=C3C(CC[C@H]4C(OCc5ccc(F)cc5C(F)(F)F)OC[C@](C)([C@@H]34)N(C(=O)OC(C)(C)C)C2)C(CO)C1CO` (stereo partly specified), the values for the composite z-score (in experiment [1]; in the experiment on XIP peptide (Xip251-270)) were 0.456 (inactive) and 0.724, respectively. For the same molecule, the z-score in experiment [2] is -0.736; in experiment [3], -4.04 (inactive); in experiment [4], 0.491 (inactive); in experiment [5] it was 0.52 (inactive).
